Test results: PMC4336329 (PLoS ONE, 2015)
The whole screen tested about 310,000 compounds, of which about 14,000 (4.5%) showed an effect of 50% or more. Effects have a minus sign here. Shown is part of a subset that was picked to be rich in strong results.

Each compound was assayed against human ether-à-go-go-related gene (hERG) potassium channel (human, UniProt Q12809) (assay: primary screen, population patch clamp on CHO cells stably expressing hERG; higher = less effect of the substance).
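Also: peak tail current of the secondary pulse compared with the same well before compound.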

Sequence of human ether-à-go-go-related gene (hERG) potassium channel (Q12809 whole entry, looked up): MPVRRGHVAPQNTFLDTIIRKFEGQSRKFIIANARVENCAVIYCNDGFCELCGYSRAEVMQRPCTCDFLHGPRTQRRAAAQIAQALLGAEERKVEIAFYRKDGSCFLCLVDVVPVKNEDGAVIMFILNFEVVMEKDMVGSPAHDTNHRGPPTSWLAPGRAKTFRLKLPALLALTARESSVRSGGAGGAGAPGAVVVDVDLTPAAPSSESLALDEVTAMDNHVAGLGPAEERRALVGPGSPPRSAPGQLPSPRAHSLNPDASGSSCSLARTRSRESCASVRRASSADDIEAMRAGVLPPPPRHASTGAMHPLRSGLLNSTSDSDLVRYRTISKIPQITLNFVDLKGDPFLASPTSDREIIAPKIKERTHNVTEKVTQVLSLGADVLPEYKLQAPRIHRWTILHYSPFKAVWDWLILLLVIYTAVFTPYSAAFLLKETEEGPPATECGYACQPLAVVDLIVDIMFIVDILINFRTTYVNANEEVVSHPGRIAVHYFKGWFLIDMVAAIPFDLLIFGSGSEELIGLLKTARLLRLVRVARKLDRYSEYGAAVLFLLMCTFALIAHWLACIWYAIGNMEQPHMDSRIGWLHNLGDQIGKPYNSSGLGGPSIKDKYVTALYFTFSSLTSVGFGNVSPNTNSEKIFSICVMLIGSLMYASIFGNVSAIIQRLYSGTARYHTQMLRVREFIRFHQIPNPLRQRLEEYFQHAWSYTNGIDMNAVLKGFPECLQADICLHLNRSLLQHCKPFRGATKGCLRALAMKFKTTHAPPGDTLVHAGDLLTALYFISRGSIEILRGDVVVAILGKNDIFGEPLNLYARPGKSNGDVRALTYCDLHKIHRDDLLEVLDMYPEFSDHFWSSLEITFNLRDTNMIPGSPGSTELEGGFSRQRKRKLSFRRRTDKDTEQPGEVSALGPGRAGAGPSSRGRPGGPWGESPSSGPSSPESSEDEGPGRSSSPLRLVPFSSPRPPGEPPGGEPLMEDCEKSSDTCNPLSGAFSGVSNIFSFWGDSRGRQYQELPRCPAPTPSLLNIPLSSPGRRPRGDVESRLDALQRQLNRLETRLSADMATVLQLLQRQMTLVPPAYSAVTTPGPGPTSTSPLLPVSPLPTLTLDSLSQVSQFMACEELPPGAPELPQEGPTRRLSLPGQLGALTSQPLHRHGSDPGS

Going from `Cc1sc(NC(=O)c2ccco2)c(CN2CCC(C)CC2)c1C` to `Cc1ccc(NC(=O)NCC2CCN(Cc3cccc(Cl)c3)CC2)c(Cl)c1`, the “hERG current change (%, negative = inhibition) at 10uM” value falls from -16.2% to -59.8%.

Compared with `CCN(CC)C(=O)CSc1nnc(CNc2ccc(F)cc2)o1`, `O=C(CCN1CCN(C(=O)c2ccco2)CC1)Nc1ccc(F)cc1` is lower in “hERG current change (%, negative = inhibition) at 10uM” value: 1.13% for the first, -22.4% for the second.

Compared with `CN(Cc1nc(-c2ccncc2)no1)S(=O)(=O)c1ccc(Cl)cc1`, `Cc1ccc(S(=O)(=O)N(C)Cc2nc(-c3ccncc3)no2)cc1` is higher in “hERG current change (%, negative = inhibition) at 10uM” value: -55.5% for the first, -19.5% for the second.

Compared with `CN(Cc1nc(-c2ccncc2)no1)S(=O)(=O)c1ccc(Br)cc1`, `CN(Cc1nc(-c2cccnc2)no1)S(=O)(=O)c1ccc(Br)cc1` is higher in “hERG current change (%, negative = inhibition) at 10uM” value: -58.1% for the first, -46% for the second.

Going from `Cc1ccc(S(=O)(=O)N(C)Cc2nc(-c3ccc(Br)cc3)no2)cc1` to `CN(Cc1nc(-c2ccncc2)no1)S(=O)(=O)c1ccccc1`, the “hERG current change (%, negative = inhibition) at 10uM” value falls from 4.12% to 3.91%.

First: O=C(NNc1nc(-c2ccccc2)cs1)c1cccs1
Second: CNC(=O)c1ccccc1Sc1ccccc1CO
The “hERG current change (%, negative = inhibition) at 10uM” value of the first is lower: 10.7% for the first, 27.9% for the second.

Going from `O=C(COC(=O)c1ccc(F)cc1F)NCCNC(=O)COC(=O)c1ccc(F)cc1F` to `CCN(CC(=O)Nc1cccc(OC)c1)CC(=O)Nc1ccc(C)cc1Cl`, the “hERG current change (%, negative = inhibition) at 10uM” value falls from 16.8% to -10.4%.

Going from `Cc1c(Cl)cccc1NC(=O)CN1CCC(C(O)(c2ccccc2)c2ccccc2)CC1` to `Cc1ccccc1NC(=O)NCC1CCN(Cc2cccc(Cl)c2)CC1`, the “hERG current change (%, negative = inhibition) at 10uM” value falls from -12.3% to -60%.

Compared with `NNc1nc2c(Cl)ccc(Cl)c2s1`, `NS(=O)(=O)c1cccc(NC(=O)Cc2ccc(Cl)c(Cl)c2)c1` is lower in “hERG current change (%, negative = inhibition) at 10uM” value: 18.6% for the first, 6.09% for the second.

Compared with `O=C(NCCN1CCCC1)c1ccc(CS(=O)(=O)c2c(Cl)cccc2Cl)o1`, `CCN1CCN(CCNC(=O)c2ccc(CS(=O)(=O)c3c(Cl)cccc3Cl)o2)CC1` is higher in “hERG current change (%, negative = inhibition) at 10uM” value: -45.5% for the first, -8.19% for the second.

Going from `O=C(NCCc1ccccc1)c1ccc(CS(=O)(=O)c2ccc(Br)cc2)o1` to `O=C(NCCc1ccccc1)c1ccc(CS(=O)(=O)c2ccc(Cl)cc2)o1`, the “hERG current change (%, negative = inhibition) at 10uM” value falls from 10.2% to -2.15%.

Going from `CN(C)CCNC(=O)c1ccc(CS(=O)(=O)c2ccc(Br)cc2)o1` to `CN(CCNC(=O)c1ccc(CS(=O)(=O)c2ccc(Br)cc2)o1)CCc1ccccc1`, the “hERG current change (%, negative = inhibition) at 10uM” value falls from -3.14% to -77.5%.

Going from `O=C(NCCCN1CCOCC1)c1ccc(CS(=O)(=O)c2c(Cl)cccc2Cl)o1` to `CC1CCCN(CCCNC(=O)c2ccc(CS(=O)(=O)c3c(Cl)cccc3Cl)o2)C1` (stereo not shown), the “hERG current change (%, negative = inhibition) at 10uM” value falls from 2.35% to -44.8%.

First: COC(CNC(=O)c1ccc(CS(=O)(=O)c2c(Cl)cccc2Cl)o1)OC
Second: CC(C)N(CCNC(=O)c1ccc(CS(=O)(=O)c2c(Cl)cccc2Cl)o1)Cc1ccccc1
The “hERG current change (%, negative = inhibition) at 10uM” value of the first is higher: 21.2% for the first, -70.6% for the second.

First: CN(CCNC(=O)c1ccc(CS(=O)(=O)c2c(Cl)cccc2Cl)o1)CCc1ccccc1
Second: CC(C)N(CCCNC(=O)c1ccc(CS(=O)(=O)c2c(Cl)cccc2Cl)o1)Cc1ccccc1
The “hERG current change (%, negative = inhibition) at 10uM” value of the first is lower: -70% for the first, -67.7% for the second.

First: NC(=O)C1=C[C@H](c2ccc(C(F)(F)F)cc2)C[C@H](OCCCCO)O1
Second: Cl.O=C(c1ccco1)N1CCN(CCCCOc2ccc(F)cc2)CC1
The “hERG current change (%, negative = inhibition) at 10uM” value of the first is higher: -4.54% for the first, -74.4% for the second.

Going from `CCCOc1ccc(C2NC(=S)NC(c3ccccc3)=C2C(=O)Nc2ccc(C)cc2)cc1OC` (stereo not shown) to `CCOc1ccc(NC(=O)CNC(=O)c2ccc([N+](=O)[O-])cc2)cc1`, the “hERG current change (%, negative = inhibition) at 10uM” value falls from 0.514% to -7.46%.

First: COc1ccccc1/C=N/NC(=O)c1ccc2c(c1)OCO2
Second: Cc1cc(N/N=C\c2ccccc2)nc(-c2ccccc2O)n1
The “hERG current change (%, negative = inhibition) at 10uM” value of the first is higher: 7.71% for the first, 4.95% for the second.

Compared with `Cc1ccccc1OCC(=O)NCC1CCCO1` (stereo not shown), `O=C(Cn1c(C(=O)NCC2CCCO2)cc2sccc21)c1ccccc1` (stereo not shown) is lower in “hERG current change (%, negative = inhibition) at 10uM” value: 13.3% for the first, -3.47% for the second.

Going from `Cn1c(NC(=O)c2cc(Br)ccc2Cl)cc(=O)n(C)c1=O` to `COc1ccc(C(=O)Oc2c(C)occc2=O)cc1OC`, the “hERG current change (%, negative = inhibition) at 10uM” value rises from 1.62% to 9.93%.

First: COc1ccc(N2CCN(S(=O)(=O)c3cc4c5c(c3)C(C)C(=O)N5CCC4)CC2)cc1 (stereo not shown)
Second: CC1C(=O)N2CCCc3cc(S(=O)(=O)N4CCN(c5ccc(F)cc5)CC4)cc1c32 (stereo not shown)
The “hERG current change (%, negative = inhibition) at 10uM” value of the first is higher: 3.36% for the first, -50.3% for the second.

Going from `CC1C(=O)N2CCCc3cc(S(=O)(=O)N4CCN(c5ccccc5F)CC4)cc1c32` (stereo not shown) to `CN1CCN(c2cc(N3CCc4ccccc4C3)c(F)cc2[N+](=O)[O-])CC1`, the “hERG current change (%, negative = inhibition) at 10uM” value falls from -8.8% to -44.2%.

Going from `O=C(/C=C/c1ccccc1[N+](=O)[O-])Nc1ccccc1` to `O=C(CCC(=O)Nc1ccccc1)NNC(=O)c1ccco1`, the “hERG current change (%, negative = inhibition) at 10uM” value falls from 10.1% to 8.99%.

Compared with `O=c1cc(CSc2ccccn2)c2ccccc2[nH]1`, `C=CCn1c(=O)c(C(=O)NC(C)c2ccccc2)c(O)c2ccccc21` (stereo not shown) is higher in “hERG current change (%, negative = inhibition) at 10uM” value: 9.52% for the first, 18.3% for the second.

Going from `CN(Cc1c(O)ccc2c1oc(=O)c1ccccc12)C1CCCCC1` to `C=CCN(CC=C)Cc1c(O)ccc2c1oc(=O)c1ccccc12`, the “hERG current change (%, negative = inhibition) at 10uM” value falls from -42.8% to -71.6%.

Going from `C=CCN(CC=C)Cc1c(O)ccc2c(=O)c(-c3ccccc3)coc12` to `O=C(c1ccc2c(=O)n(Cc3ccccc3Cl)c(=S)[nH]c2c1)N1CCCC1`, the “hERG current change (%, negative = inhibition) at 10uM” value rises from -16.9% to 4.9%.

First: Cc1ccccc1NC(=O)NCC1CCN(C(=O)OC(C)(C)C)CC1
Second: O=C(COC(=O)c1ccccc1SCC(=O)N1CCCC1)NC1CCCCC1
The “hERG current change (%, negative = inhibition) at 10uM” value of the first is lower: -19.6% for the first, -5.12% for the second.

First: Cc1ccc(OCC(=O)N2N=C(C(F)(F)F)CC2(O)C(C)(C)C)cc1C (stereo not shown)
Second: CCOc1c(C)cc2[nH]c(CCC(=O)O)nc2c1C.Cl
The “hERG current change (%, negative = inhibition) at 10uM” value of the first is lower: -15.9% for the first, -0.00982% for the second.

First: O=C(NC1CCCCC1)C(c1cccs1)N(C(=O)Cc1c[nH]c2ccccc12)c1ccc(F)cc1 (stereo not shown)
Second: O=C(Cn1c(C(=O)N2CCN(C3CCCCC3)CC2)cc2sccc21)c1ccccc1
The “hERG current change (%, negative = inhibition) at 10uM” value of the first is higher: 14.7% for the first, -70.7% for the second.

Compared with `Cc1ccc(S(=O)(=O)Cc2ccc(C(=O)N3CCN(c4cccc(C)c4C)CC3)o2)cc1`, `Cl.O=C(c1ccco1)N1CCN(CCOc2ccc(F)cc2)CC1` is lower in “hERG current change (%, negative = inhibition) at 10uM” value: -7.95% for the first, -47.4% for the second.

Compared with `Cc1cc(Cl)ccc1OCc1n[nH]c(=S)n1C1CCCCC1`, `COCCn1c(-c2ccccc2F)n[nH]c1=S` is higher in “hERG current change (%, negative = inhibition) at 10uM” value: 21.1% for the first, 21.5% for the second.

First: CC(=O)N1CCN(c2cc(N3CCc4ccccc4C3)c(F)cc2[N+](=O)[O-])CC1
Second: CCN1CCN(c2cc(N3CCc4ccccc4C3)c(F)cc2[N+](=O)[O-])CC1
The “hERG current change (%, negative = inhibition) at 10uM” value of the first is higher: -41.3% for the first, -51.9% for the second.

Going from `CCN1CCN(C(=O)c2cc3sccc3n2CC(=O)c2ccccc2)CC1` to `CN1CCN(C(=O)c2cc3sccc3n2CC(=O)c2ccccc2)CC1`, the “hERG current change (%, negative = inhibition) at 10uM” value rises from -45.5% to -27.6%.

Going from `O=C(Cn1c(C(=O)N2CCN(C3CCCC3)CC2)cc2sccc21)c1ccccc1` to `O=C(Cn1c(C(=O)N2CCc3ccccc3C2)cc2sccc21)c1ccccc1`, the “hERG current change (%, negative = inhibition) at 10uM” value rises from -76.1% to 4.01%.

First: CCOc1cc(N2CCOCC2)c(OCC)cc1NC(=O)C1CC(=O)N(c2ccc(C)cc2)C1 (stereo not shown)
Second: Nc1c(C(=O)Nc2ccccc2)c2nc3ccccc3nc2n1CCCN1CCOCC1
The “hERG current change (%, negative = inhibition) at 10uM” value of the first is lower: -2.64% for the first, 18.7% for the second.

Compared with `C#CCNc1nc(CC)nc2c1nnn2Cc1ccccc1F`, `CCc1nc(NCCCCCO)c2nnn(Cc3ccccc3F)c2n1` is lower in “hERG current change (%, negative = inhibition) at 10uM” value: -0.696% for the first, -28.8% for the second.

First: CCc1nc(NCC2CCCN2CC)c2nnn(Cc3ccccc3F)c2n1 (stereo not shown)
Second: CCCc1nc(C)cc(N2CCN(c3ccccc3)CC2)n1.Cl
The “hERG current change (%, negative = inhibition) at 10uM” value of the first is lower: -54.2% for the first, -51.7% for the second.

First: CCOC(=O)C1C(=O)NC(SCC(=O)Nc2nccs2)=C(C#N)C1c1ccccc1OCC (stereo not shown)
Second: O=C(CCCCCCN1C(=O)c2ccccc2C1=O)Nc1nccs1
The “hERG current change (%, negative = inhibition) at 10uM” value of the first is higher: 13.7% for the first, 12.2% for the second.

Going from `COc1ccc(OC)c(C2C3CN(C(C)C)CC=C3C(C#N)=C(N)C2(C#N)C#N)c1` (stereo not shown) to `COc1cc(CNCCO)cc(Br)c1OCc1cccs1.Cl`, the “hERG current change (%, negative = inhibition) at 10uM” value rises from -16.2% to -8.81%.

Compared with `CCCCc1nc(SCC(=O)N2CCCC2)c2c(=O)n(C)c(=O)n(C)c2n1`, `O=C(c1ccco1)N1CCN(CCCCN2C(=O)c3ccccc3C2=O)CC1` is lower in “hERG current change (%, negative = inhibition) at 10uM” value: -23% for the first, -40% for the second.

Compared with `CN1CCN(CCCCOc2cccc3ccccc23)CC1.Cl`, `Cl.O=C(c1ccco1)N1CCN(CCCCOc2cccc3ccccc23)CC1` is lower in “hERG current change (%, negative = inhibition) at 10uM” value: -27.4% for the first, -62.4% for the second.

First: COc1cccc(OC)c1OCCN1CCN(C(=O)c2ccco2)CC1.Cl
Second: Cl.O=C(c1ccco1)N1CCN(CCOCCOc2cccc3ccccc23)CC1
The “hERG current change (%, negative = inhibition) at 10uM” value of the first is higher: -16.2% for the first, -62.5% for the second.

First: O=C(O)C(=O)O.c1ccc(CN2CCN(CCOCCOc3cccc4ccccc34)CC2)cc1
Second: Cc1cc(N2CCN(c3ccccc3)CC2)nc(NCc2ccccc2)n1
The “hERG current change (%, negative = inhibition) at 10uM” value of the first is lower: -43.3% for the first, 4.25% for the second.

Compared with `CC(C)(C)c1ccc(NC(=S)NCc2cccs2)cc1`, `Cc1cc(N2CCN(c3ccccc3)CC2)nc(-n2nc(C)cc2C)n1` is lower in “hERG current change (%, negative = inhibition) at 10uM” value: 4.35% for the first, -63.2% for the second.

First: Cc1cc(N2CCN(c3ccccc3)CC2)nc(N)n1.Cl
Second: Cc1cc(C)n(-c2nnc(N3CCN(c4ccccc4)CC3)nn2)n1
The “hERG current change (%, negative = inhibition) at 10uM” value of the first is lower: -42.9% for the first, -16% for the second.

In the case of `Cc1cc(N2CCC(C)CC2)nc(-n2nc(C)cc2C)n1`, the “hERG current change (%, negative = inhibition) at 10uM” value is reported as -30.3%.
